Screens deposited in PubChem by several laboratories.
A selection: hits, their analogues and other compounds. The true share with any hit is near 2.6%.
IDE cell activ – human IDE activators in live cells, primary screen, fluorescence polarization, HEK cells, FAbeta-B substrate | Insulin-degrading enzyme (Homo sapiens), P14735 | FAbeta-B cleavage; 0% vehicle, 100% cell-free pure enzyme wells | activation, % at 5.96 µM | 340,000 compounds, 0.073% hits | AID 493087, 2011;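 active = activation above the mean of all tested compounds plus 3 SD, set per screening campaign, cut at about 17% in these data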
Target sequence (P14735 whole entry, looked up): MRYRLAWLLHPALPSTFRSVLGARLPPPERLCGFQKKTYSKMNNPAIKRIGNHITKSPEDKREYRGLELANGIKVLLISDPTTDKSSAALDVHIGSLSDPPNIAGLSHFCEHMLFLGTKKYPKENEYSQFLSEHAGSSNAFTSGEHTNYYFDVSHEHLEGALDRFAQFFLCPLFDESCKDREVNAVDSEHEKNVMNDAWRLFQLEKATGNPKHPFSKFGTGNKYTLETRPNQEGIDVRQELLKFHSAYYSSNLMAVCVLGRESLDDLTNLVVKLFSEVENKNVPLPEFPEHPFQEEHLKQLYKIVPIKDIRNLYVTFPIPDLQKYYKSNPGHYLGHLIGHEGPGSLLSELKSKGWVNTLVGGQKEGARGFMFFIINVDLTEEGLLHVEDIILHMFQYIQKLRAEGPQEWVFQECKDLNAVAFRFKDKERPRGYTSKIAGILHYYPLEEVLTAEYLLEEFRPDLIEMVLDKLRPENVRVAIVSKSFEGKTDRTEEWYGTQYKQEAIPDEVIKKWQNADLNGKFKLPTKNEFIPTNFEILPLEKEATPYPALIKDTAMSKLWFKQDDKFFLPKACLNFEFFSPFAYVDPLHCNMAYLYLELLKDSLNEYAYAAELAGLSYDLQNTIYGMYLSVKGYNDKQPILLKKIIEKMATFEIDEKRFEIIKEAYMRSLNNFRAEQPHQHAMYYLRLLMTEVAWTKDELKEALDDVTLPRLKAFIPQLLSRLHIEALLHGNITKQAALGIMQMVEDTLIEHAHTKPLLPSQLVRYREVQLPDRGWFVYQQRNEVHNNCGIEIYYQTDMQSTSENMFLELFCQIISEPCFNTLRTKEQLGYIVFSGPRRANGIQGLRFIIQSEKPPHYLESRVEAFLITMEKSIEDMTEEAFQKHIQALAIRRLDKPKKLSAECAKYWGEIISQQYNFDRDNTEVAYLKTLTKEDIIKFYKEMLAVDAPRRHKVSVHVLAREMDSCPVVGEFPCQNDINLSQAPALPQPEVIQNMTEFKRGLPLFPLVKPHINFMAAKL
TPT1 inhibitor – Candida albicans TPT1 enzyme inhibitors, primary screen, biochemical, fluorescence polarization | tRNA 2'-phosphotransferase TPT1 (Candida albicans SC5314) | recombinant caTPT1, FP RNA substrate dephosphorylation | inhibition, % at 5 µM | 300,000 compounds, 0.81% hits | AID 1962, 2009;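 active = inhibition above the mean of all tested compounds plus 3 SD, set per screening campaign, cut at about 24% in these data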
Myeloid diff 2 – induction of myeloid progenitor differentiation, primary screen, cell-based, flow cytometry, MLPCN library; 360,000 compounds, 1% hits; ER-HoxA9 myeloid progenitors, lysozyme-GFP differentiation; calls only at 10 µM;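 active = normalized GFP-positive differentiation at or above the plate's own cutoff, the solvent-only control mean plus 3 SD; inconclusive = no clear call, values can overlap the other calls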;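 note: cells exposed to compound for four days before flow analysis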
CRFBP-R2 block – antagonists of CRF-BP/CRF-R2 complex, primary screen, cell-based, HEK293, calcium dye fluorescence, uHTS; AID 588475, 2011; 350,000 compounds, 0.59% hits; CRF-induced calcium fluorescence; inhibition, % at 11.8 µM;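 active = inhibition of the ligand-induced calcium signal above about 50% at the single tested concentration, limit read from the data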
IDE cell inh – human IDE inhibitors in live cells, primary screen, fluorescence polarization, HEK cells, FAbetaB substrate; FAbetaB cleavage; inhibition, % at 5.59 µM; 320,000 compounds, 0.41% hits; AID 434962, 2010;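 active = percent inhibition above the average of all tested compounds plus 3 SD, set per screening campaign, cut at about 16% in these data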;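 note: IDE supplied by intact live HEK cells; FP after avidin binding of uncleaved biotin substrate so inhibition keeps polarization high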
CRFBP-R2 agonist – agonists of CRF-BP/CRF-R2 complex, primary screen, cell-based, HEK293, calcium dye fluorescence, uHTS; AID 588473, 2011; activation, % at 13.2 µM; CRF-binding protein / CRF receptor 2 complex (human); 350,000 compounds, 0.46% hits; calcium dye fluorescence (FLIPR); percent of saturating CRF peptide response;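 active = activation of at least 50%, plus an integration ratio under a set limit after plate pattern correction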
caTPT1 confirm – Candida albicans TPT1 inhibitors, confirmation, biochemical, fluorescence polarization, triplicate | shares compounds with TPT1 inhibitor | recombinant caTPT1, RNase T1 coupled | inhibition, % at 5 µM | 2,400 compounds, 74% hits;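 active = inhibition above the primary screen limit, the mean inhibition of all tested compounds plus 3 SD, cut at about 25% in these data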
RNase T1 counter – RNase T1 inhibitors, counter-screen for TPT1 inhibitor project, biochemical, fluorescence polarization. shares compounds with TPT1 inhibitor. RNase T1 cleavage, 1536-well. 2,400 compounds, 83% hits. inhibition, % at 5 µM;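 active = inhibition above the solvent-only control well mean plus 3 SD, limit set per screening run, cut at about 23% in these data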;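 note: inhibitors block cleavage so intact labeled substrate keeps polarization high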
IDE cell inh cf – human IDE inhibitors in live cells, confirmation, fluorescence polarization, HEK cells, FAbetaB substrate. inhibition, % at 5.59 µM. 1,200 compounds, 51% hits. FAbetaB cleavage. shares compounds with IDE cell inh;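 active = mean inhibition across triplicate wells above the cutoff set by the earlier primary insulin-degrading enzyme screen, cut at about 16% in these data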
HEK cytotox – cytotoxicity in HEK cells, cytotoxicity control for IDE inhibitor project, cell-based, luminescence. shares compounds with IDE cell inh. HEK293 cytotoxicity, ATP luminescence. inhibition, % at 5.59 µM. 1,200 compounds, 28% hits; in the data active = inhibition above about 22%
A number is an active result; n = inactive; u = inconclusive; x = no result given; + = active, no number.

SMILES | IDE cell activ | TPT1 inhibitor | Myeloid diff 2 | CRFBP-R2 block | IDE cell inh | CRFBP-R2 agonist | caTPT1 confirm | RNase T1 counter | others
O=C1NC(=O)N(Cc2ccc(F)cc2)C(=O)/C1=C\c1ccoc1 | n | 163 | n | n | 17 | n | 67 | 81
CN(C)c1ccc(/C=C2\C(=O)NC(=O)N(Cc3ccc(F)cc3)C2=O)cc1 | n | 29 | n | n | n | n | 48 | 68
CC(C)(OOC1(c2ccccc2)NC(=O)c2ccccc21)c1ccccc1 (stereo unspecified) | x | x | n | x | x | x | x | x
O=C1/C(=C\c2ccccc2)C2OCC=C3CN4CCC56c7ccccc7N1C5C2C3CC46 (stereo unspecified) | n | n | n | n | n | n | x | x
CN1C(=O)C(=Cc2ccc(N3CCOCC3)o2)C(=O)N(C)C1=S | n | 57 | n | n | n | 239 | 114 | 118
C=CCN1C(=O)/C(=C/c2ccc3c(c2)CCCN3CCC)C(=O)NC1=S | n | n | n | n | n | n | x | x
CCCCn1c(O)c(/C(CC)=N/N2CCCCC2c2cccnc2)c(=O)[nH]c1=S (stereo unspecified) | n | n | n | n | n | n | x | x
O=C(Nc1ccccc1)N1Cc2ccccc2-n2nncc2C1 | n | x | n | n | x | n | x | x
COC(=O)C1=C(C(=O)OC)SC2(S1)C(C(=O)OC)=C(C(=O)OC)Sc1c2ssc1=O | n | x | u | n | x | n | x | x
CN1C(=O)C(=Cc2ccc(Sc3ccccc3)o2)C(=O)N(C)C1=O | n | n | n | n | n | n | x | x
COc1ccc(-n2c(/C=C/c3ccc(O)c(O)c3)nc3ccccc3c2=O)cc1 | n | 36 | n | n | 115 | n | 58 | 61 | IDE cell inh cf=116;HEK cytotox=23
C=CCN1C(=O)/C(=C/c2ccc(Br)s2)C(=O)NC1=S | n | 28 | n | n | n | n | n | 24
Cc1ccc(/C=C2/C(=O)NC(=O)N(Cc3ccc(F)cc3)C2=O)o1 | x | 35 | x | x | n | x | n | 26
C/C(=N\N1CCCCC1c1cccnc1)c1c(O)n(C2CCCCC2)c(=S)[nH]c1=O (stereo unspecified) | n | 82 | n | n | 29 | n | 123 | 133 | IDE cell inh cf=n;HEK cytotox=n
Cc1cc(C=C2C(=O)N(C)C(=O)N(C)C2=O)c(C)n1-c1ccccc1 | n | n | n | n | n | n | x | x
CNC(=O)NC(O)C(Cl)(Cl)Cl (stereo unspecified) | n | n | x | n | n | n | x | x
C=CCN1C(=O)/C(=C\c2ccc(N3CCOCC3)o2)C(=O)NC1=S | n | 108 | n | n | n | n | 120 | 124
CN1/C(=C\C=C2C(=O)NC(=O)NC2=O)C(C)(C)c2ccccc21 | n | + | + | n | 57 | 378 | 184 | 168 | IDE cell inh cf=70;HEK cytotox=n
COC(=O)C1=C(c2ccc(F)cc2F)C[C@@H]2CC[C@H]1N2C(=O)NCCOc1ccccc1Cl | n | x | n | n | n | n | x | x
CCOc1cc(/C=C2\C(=O)NC(=O)N(CCc3ccc(F)cc3)C2=O)ccc1O | n | 30 | n | n | n | n | 39 | n
O=C1NC(=O)N(Cc2ccccc2)C(=O)/C1=C\C=C\c1ccco1 | n | 60 | n | n | 17 | n | 46 | 63 | IDE cell inh cf=n;HEK cytotox=58
CN1C(=O)C(=Cc2sc(=O)n(-c3ccccc3)c2N(C)C)C(=O)N(C)C1=O | n | 42 | n | n | n | n | 53 | 71
CC1(C)OC(c2ccccc2)=C/C(=C/C=C2C(=O)NC(=O)NC2=O)O1 | n | 113 | n | n | 50 | n | 107 | 106 | IDE cell inh cf=55;HEK cytotox=n
CN1C(=O)C(=Cc2ccc(Sc3ccccc3)o2)C(=O)N(C)C1=S | n | 37 | n | n | n | n | n | 37
CN1/C(=C\C=Nc2ccccc2)C(C)(C)c2ccccc21 | n | n | n | n | n | n | x | x
SMILES | IDE cell activ | TPT1 inhibitor | Myeloid diff 2 | CRFBP-R2 block | IDE cell inh | CRFBP-R2 agonist | caTPT1 confirm | RNase T1 counter | others
COc1ccc2[nH]c3c(c2c1)CCN=C3C | n | 33 | n | n | n | n | n | n
CCN(CC)c1ccc(/C=N/c2sc3c(c2C#N)C2CCN3CC2)c(O)c1 | n | 161 | u | n | 20 | 171 | 146 | 133 | IDE cell inh cf=123;HEK cytotox=55
Nc1c(Cl)cc([N+](=O)[O-])cc1Cl | n | n | x | n | n | n | x | x
Cc1ccc(/C=C2\C(=O)NC(=O)N(CCc3ccc(F)cc3)C2=O)s1 | n | n | n | n | n | n | x | x
CN(C)c1ccc(/C=C2/C(=O)NC(=O)N(CCc3ccc(F)cc3)C2=O)cc1 | n | n | n | n | n | n | x | x
COC(=O)C1=C(c2cccc(OCc3ccccc3)c2)C[C@@H]2CC[C@H]1N2C(=O)NCc1cccc(C(F)(F)F)c1 | n | x | n | n | n | n | x | x
Cc1ccc(/C=C2\C(=O)NC(=O)N(CCc3ccc(F)cc3)C2=O)o1 | n | n | n | n | n | n | x | x
CCN1C(=O)C(=Cc2ccc(N3CCOCC3)o2)C(=O)N(CC)C1=S | n | 112 | n | n | n | n | 146 | 137
CC[C@H]1CN2CCC1C[C@@H]2[C@H](O)c1ccnc2ccc(OC)cc12 (stereo partly specified) | n | x | n | n | x | n | x | x
O=C1NC(=O)N(c2ccc3c(c2)OCO3)C(=O)/C1=C/c1ccc(N2CCCC2)o1 | n | 128 | + | n | 19 | n | 142 | 140 | IDE cell inh cf=29;HEK cytotox=n
O=c1c2ccccc2nc(/C=C/c2ccccc2F)n1-c1ccccc1O | n | n | n | n | n | n | x | x
CCOP(=O)(OCC)C(NC(=O)c1ccc(Cl)cc1)=C(Cl)Cl | n | 49 | n | n | n | n | n | n
